From PubChem
FMDV inh – foot and mouth disease virus antiviral activity; AID 1159524; Potency, µM (series often up to 57.9 µM), most hits filed as inhibitors; hit rate 1.2% among 410,000; FMDV antiviral cell-based qHTS; calls by dose curve; tested in HEK293T cells; further: read-out not given here; nearly all actives have a fitted effect of over 45% in size
HCV inhibitor – blocks hepatitis C virus; Huh7.5.1 HCVcc-Cre infection, luciferase reporter, 44 h; Potency, µM (titrated, usually from 41.8 µM), usual class: inhibitors; hit rate 3.4% among 340,000; AID 651820
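Infectious HCVcc-Cre (~0.5 moi) was added to cells just after compound, with cells seeded 4 h earlier at 1,000 per well. Luciferase activity after 44 h culture reported infection; substrate was incubated 15 min at room temperature before reading.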
VACV Venus inh – vaccinia inhibition (Venus reporter); Vaccinia virus Venus reporter expression, fluorescence; hit rate 0.46% among 330,000; Potency, µM (highest dose often 36.5 µM), most hits filed as inhibitors; calls by dose curve; tested in A549 cells; further: nearly all actives have a fitted effect of over 30% in size
VACV mCherry inh – inhibitors of vaccinia virus infection (mCherry reporter signal); Vaccinia virus mCherry reporter infection, fluorescence; Potency, µM (series often up to 36.5 µM), hits mostly inhibitors; hit rate 0.63% among 310,000; AID 720579; calls by dose curve; tested in A549 cells; further: nearly all actives have a fitted effect of over 35% in size
Sm TGR block – inhibitors of Schistosoma mansoni thioredoxin glutathione reductase; Q962Y6; purified TGR, DTNB reduction, TNB absorbance 405 nm; Potency, µM (series often up to 114 µM), most hits filed as inhibitors; hit rate 3% among 360,000; further: nearly all actives have a fitted effect of over 60% in size
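Kinetic colorimetric format: TGR-catalysed, NADPH-driven DTNB reduction monitored via TNB absorbance. Enzyme dispensed at 20 nM; compound exposure 15 min at room temperature before reaction start.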
HCMV inh – blocks human cytomegalovirus replication. hit rate 4.5% among 410,000. HFF cells, HCMV-luciferase reporter, 72 h; hits give low values. activity change, negative = inhibition, % at 57.5 µM. AID 1259415; in the data active means activity change below about -60%; inconclusive means no clear call, values can overlap the other calls; inactive means above about -39%
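Inhibition of viral replication was scored as loss of reporter luminescence in HFFs infected with HCMV-luciferase (MOI 1 PFU/cell) for 72 h; compounds tested at 2 doses, normalized to buffer and Salinomycin controls.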
Large screens that a line does not name were inactive. Only some compounds are listed: those with a hit (about 9.3% of all), similar ones and a draw of the others. Unless noted, the call rests on the fitted dose curve; in most records, active means well fitted curve in the direction sought with a large enough effect; inconclusive means small, poorly fitted or top-dose-only effect, or another doubt; inactive means no such curve, though single readings can be large; an effect the other way counts as inactive or inconclusive.

CC12CCC3c4ccc(O)c([N+](=O)[O-])c4CCC3C1CCC2=O (stereo not drawn)	none (no result: HCV inhibitor, Sm TGR block)
CCCCCCC(C)n1[nH]c(=O)cc1N (stereo not drawn)	VACV mCherry inh inconclusive, Sm TGR block inconclusive
CCN(CC)C(=O)c1cc([N+](=O)[O-])cc2c1-c1ccc([N+](=O)[O-])cc1C2=C(C#N)C#N	Sm TGR block 4µM
NC(=O)c1nsc(C(=O)N(c2ccc3c(c2)OCCO3)C(C(=O)NCC2CCCO2)c2ccc(F)cc2)c1N (stereo not drawn)	HCV inhibitor inconclusive, HCMV inh -74
CCOc1cc2c(cc1OCC)-n1cccc1C(c1ccc(OC)cc1)NC2 (stereo not drawn)	none
Cc1ccc(C(CCNC(C)c2cccs2)c2ccco2)cc1 (stereo not drawn)	HCMV inh -61
Cc1noc2ncnc(N3CCCC3)c12	none (no result: VACV Venus inh, VACV mCherry inh)
COc1cccc(N2[C@@H](CC(=O)O)c3ccc(/C=C/C(=O)O)cc3S2(=O)=O)c1	HCMV inh inconclusive (no result: Sm TGR block)
CCn1c2c(c3cc(Br)ccc31)CCC/C2=N\O	HCV inhibitor inconclusive, HCMV inh -107 (no result: VACV Venus inh, VACV mCherry inh)
O=C(CCNS(=O)(=O)c1ccc(Cl)cc1)NCCc1ccccc1	VACV mCherry inh inconclusive (no result: HCV inhibitor, Sm TGR block)
CC(C)(C)n1cccc1/C=C1\C(=O)NC(=O)N(c2ccccc2)C1=O	Sm TGR block inconclusive
CCOc1ccc(C(c2c(O)cc(C)n(CCOC)c2=O)N2CCN(c3ccccc3)CC2)cc1 (stereo not drawn)	Sm TGR block 6.31µM (no result: HCV inhibitor)
O=C1C2C3C=CC(C4CC34)C2C(=O)N1/N=C/c1ccc(-c2ccc([N+](=O)[O-])cc2)o1 (stereo not drawn)	FMDV inh inconclusive
COc1ccccc1NC(=O)c1c(N=Cc2c(O)ccc3ccccc23)cnn1C	FMDV inh inconclusive, HCV inhibitor inconclusive, VACV mCherry inh inconclusive, Sm TGR block 50µM, HCMV inh -89
Cc1cccc(Nc2nnc(SCC(=O)Nc3cccc(S(=O)(=O)N4CCCCC4)c3)s2)c1	HCV inhibitor 13µM
COc1ccccc1S(=O)(=O)Cc1ccc(C(=O)N2CCN(c3ccccn3)CC2)o1	FMDV inh inconclusive, Sm TGR block 28.2µM (no result: HCMV inh)
C[N+](C)(C)CCC(=O)N1C/C(=C/c2ccccc2)C(=O)/C(=C\c2ccccc2)C1	FMDV inh inconclusive, HCV inhibitor inconclusive, VACV Venus inh inconclusive, VACV mCherry inh inconclusive, HCMV inh -67 (no result: Sm TGR block)
Cc1ccc(N2C(=O)C3C(C2=O)C(C(=O)c2ccc(Cl)cc2)N2CCCC32)cc1 (stereo not drawn)	Sm TGR block 28µM
COC(C(=O)C(O)C(C)O)C1Cc2cc3cc(OC4CC(OC5CC(O)C(O)C(C)O5)C(O)C(C)O4)c(C)c(O)c3c(O)c2C(=O)C1OC1CC(OC2CC(OC3CC(O)C(OC)C(C)O3)C(O)C(C)O2)C(O)C(C)O1 (stereo not drawn)	HCV inhibitor 1µM, VACV Venus inh inconclusive, VACV mCherry inh inconclusive, HCMV inh -98 (no result: Sm TGR block)
O=C1c2ccccc2NC(c2ccc(-c3ccc(F)cc3)o2)N1O (stereo not drawn)	Sm TGR block inconclusive (no result: HCV inhibitor, VACV Venus inh, VACV mCherry inh)
Cc1ccc(C(C#N)c2ccc(C(=O)c3ccc(F)cc3)cc2)cc1 (stereo not drawn)	HCV inhibitor inconclusive, VACV Venus inh inconclusive, HCMV inh -78
CCOc1ncccc1C(=O)NCCc1c[nH]c2ccccc12	HCMV inh -66
CC1CN(N=Cc2ccc([N+](=O)[O-])o2)C(=N)O1 (stereo not drawn)	HCV inhibitor inconclusive, VACV Venus inh inconclusive, HCMV inh inconclusive (no result: Sm TGR block)
CCOC(=O)CSc1nnc(Cc2ccccc2)n1Cc1ccco1	none (no result: VACV Venus inh, VACV mCherry inh)
C/C(=C\c1ccccc1)C(=O)NCCN1CCOCC1	none
COc1ccc(C)cc1NC(=O)NNC(=O)c1ccoc1C	none
Cc1nc2sc(C(=O)N(C)Cc3ccccc3)c(NC(=O)c3ccccc3)c2c(C)c1Cl	FMDV inh inconclusive (no result: HCV inhibitor)
O=Cc1cc(OCc2ccccc2)ccc1[B-](F)(F)F	HCV inhibitor inconclusive, VACV mCherry inh inconclusive (no result: Sm TGR block)
Cc1ccc(C(=O)NC(=S)NCc2cccnc2)cc1C	Sm TGR block 50µM, HCMV inh inconclusive (no result: VACV Venus inh, VACV mCherry inh)
O=C(Nc1ccccc1Cl)Nc1cccnc1Cl	HCV inhibitor inconclusive, HCMV inh -62
Cc1cccc(C(=O)NC2(C(F)(F)F)N=C(c3ccccc3)N(Cc3ccccc3)C2=O)c1 (stereo not drawn)	none (no result: HCV inhibitor)
CN(CCc1ccccc1)C(=O)c1cccc(NC(=O)Cc2cccc(NC(=O)C3CCCN(S(=O)(=O)c4cccc([N+](=O)[O-])c4)C3)c2)c1 (stereo not drawn)	FMDV inh inconclusive, HCV inhibitor 10µM, VACV mCherry inh inconclusive (no result: Sm TGR block)
O=C(/C=C/c1ccccc1)N1CCOCC1	none (no result: VACV Venus inh, VACV mCherry inh)
CCOC(=O)N1CCC(N2C(=O)c3ccccc3C2Nc2cc(C(=O)OC)cc(C(=O)OC)c2)CC1 (stereo not drawn)	none
NC(=S)N/N=C/c1ccc2cccc(OCc3ccccc3)c2n1	HCV inhibitor 11µM, VACV Venus inh inconclusive, VACV mCherry inh inconclusive, HCMV inh -68
O=C1/C(=C/c2ccccc2)CN(C(=O)CCN2CCOCC2)C/C1=C\c1ccccc1	FMDV inh 8.9µM, HCV inhibitor inconclusive, VACV Venus inh inconclusive, VACV mCherry inh inconclusive (no result: Sm TGR block)
CCOc1ccc(N2C(=O)CC(N(C)Cc3ccccc3)C2=O)cc1 (stereo not drawn)	Sm TGR block 32µM, HCMV inh inconclusive
CCC(CC)C(=O)N1N=C(c2ccc(NS(C)(=O)=O)cc2)CC1c1ccccc1 (stereo not drawn)	HCV inhibitor inconclusive (no result: VACV Venus inh, VACV mCherry inh)
O=C(CC1OC(=O)c2ccccc21)Nc1cccc(S(=O)(=O)N2CCCCCC2)c1 (stereo not drawn)	HCV inhibitor inconclusive
COc1ccc2c(CCNC(=O)/C=C/c3ccc(OC)c(OC)c3)c[nH]c2c1	HCV inhibitor inconclusive, VACV mCherry inh inconclusive
O=C1C2C3C=CC(CC3)C2C(=O)N1c1ccccc1 (stereo not drawn)	Sm TGR block inconclusive (no result: VACV Venus inh, VACV mCherry inh)
COc1ccc(S(=O)(=O)NN(C)C)cc1N(C)S(=O)(=O)c1ccc(Cl)cc1	HCMV inh -63.8
O=C(CCSCc1ccccc1Cl)N1CCN(c2ccc(F)cc2)CC1	HCMV inh -64 (no result: HCV inhibitor)
COc1cc(NC(=O)c2ccco2)ccc1NC(=O)c1ccccc1Cl	HCV inhibitor inconclusive, HCMV inh inconclusive (no result: VACV mCherry inh)
O=C(Cc1ccccc1)NC(c1ccco1)c1c(O)ccc2ccccc12 (stereo not drawn)	HCV inhibitor inconclusive (no result: VACV Venus inh, VACV mCherry inh)
CN(CC(=O)Nc1cc(S(=O)(=O)N2CCCC2)ccc1Cl)Cc1cccs1	HCV inhibitor 6.3µM (no result: VACV Venus inh, VACV mCherry inh)
COc1ccc(-c2nc(CS(=O)CC(=O)NC3CCCCC3C)c(C)o2)cc1OC (stereo not drawn)	Sm TGR block 28µM (no result: VACV Venus inh, VACV mCherry inh)
Cc1nc2nc(-c3ccco3)nn2c(C)c1Cl	Sm TGR block 22µM (no result: VACV mCherry inh)
CCc1ccccc1NC(=S)NNC(=O)c1ccccc1Cl	none
COc1ccc(CCN2C(=O)CS/C2=N\NC(=O)c2ccc(C(C)(C)C)cc2)cc1OC	FMDV inh 32µM, HCV inhibitor inconclusive
COc1cc(NC(=O)c2cccs2)c(OC)cc1NC(=O)c1cccs1	none (no result: Sm TGR block, HCMV inh)
O=C(CCC(=O)N1CCN(c2ccccc2F)CC1)N1CCN(c2ccccc2)CC1	none (no result: VACV Venus inh, VACV mCherry inh)
CN(c1c[nH]c(=O)[nH]c1=O)C1CCCCC1	none
